The nature of experiment [1]: NCI Yeast Anticancer Drug Screen. Data for the rad50 strain (AID 155).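 Note: 0% = growth of vehicle-only cultures of the same strain.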 The settings on record: S. cerevisiae rad50 strain growth inhibition; at 50.0 µM; hits give high values. A digest of the protocol: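 Readout: growth inhibition relative to vehicle-treated cultures. Compound exposure was carried out in a genetically defined yeast strain deficient in DNA damage repair.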

A short description of experiment [2]: NCI Yeast Anticancer Drug Screen. Data for the mec2-1 strain (AID 157). The settings on record: S. cerevisiae mec2-1 strain, at 50.0 µM, hits give high values. Summed up:
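Vehicle-treated cultures served as reference for growth inhibition of compound-exposed mec2-1 yeast.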

A short description of experiment [3]: NCI Yeast Anticancer Drug Screen. Data for the sgs1 mgt1 strain (AID 161).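 Note: 0% = growth of cultures given vehicle only.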 Particulars: S. cerevisiae sgs1 mgt1 strain, at 50.0 µM, hits give high values. A digest of the protocol: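 Read-out: growth inhibition vs vehicle controls. Cells: mutant yeast strain deficient in DNA damage repair.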
Experiment [4] in a line: NCI Yeast Anticancer Drug Screen. Data for the cln2 rad14 strain (AID 165).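 Note: 0% = growth equal to vehicle treated cultures.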 The settings on record: S. cerevisiae cln2 rad14 strain, at 50.0 µM, hits give high values. A digest of the protocol:
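Each compound was tested on cln2 rad14 yeast. Inhibition of growth was calculated against vehicle-exposed controls.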

Experiment [5] is described as follows: NCI Yeast Anticancer Drug Screen. Data for the bub3 strain (AID 167). Particulars: S. cerevisiae bub3 mutant strain, at 50.0 µM, hits give high values. A digest of the protocol:
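Readout: yeast growth inhibition, expressed relative to vehicle-only wells. The test organism is a mutant strain from a panel with lesions in DNA repair or checkpoint genes.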

A short description of experiment [6]: NCI Yeast Anticancer Drug Screen. Data for the mlh1 rad18 strain (AID 175). Particulars: S. cerevisiae mlh1 rad18 strain growth inhibition; at 50.0 µM; hits give high values. A digest of the protocol:
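Vehicle-treated cultures served as the reference for growth inhibition in a yeast strain carrying DNA damage repair alterations exposed to each compound.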

SMILES strings stand for the structures. The panel holds about 79,000 compounds, 15% with a hit somewhere; the sample as a whole holds those more often. Unmarked numbers belong to inactive results. Active and inactive are the calls of the source. Cut-off read from the data, not from the text of the source: active = growth inhibition above about 70%; inactive = the rest.

Take `O=C(OCC(Br)C(Br)c1ccccc1)c1ccccc1` (stereo unspecified): the growth inhibition in experiment [1] is -13.3%; in experiment [2] it was -12.6%; in experiment [3], -2%; in experiment [4] it was -1.4%; in experiment [5] it was 73.6% (active); in experiment [6] it was -27.6%.
Consider `CC(=O)CC(=O)OC(C)OC(=O)CC(C)=O`, for which the growth inhibition is -2.1% in experiment [1]; -13.4% in experiment [2]; -11.4% in experiment [3]; -2.5% in experiment [4]; -0.7% in experiment [5]; 0.25% in experiment [6].
For the compound `O=C(O)c1cccc2c1CCCC2`, the growth inhibition is -2.7% in experiment [1]; 7.35% in experiment [2]; -21.6% in experiment [3]; 0.05% in experiment [4]; -11.6% in experiment [5]; 8.05% in experiment [6].
Turning to `O=C(O)Cc1c(-c2ccccc2)nc(=S)[nH]c1-c1[nH]c(=S)nc(-c2ccccc2)c1CC(=O)O`, the growth inhibition was -15.6% in experiment [1]; 10.1% in experiment [2]; -17% in experiment [3]; -12.3% in experiment [4]; 2.15% in experiment [5]; 2.25% in experiment [6].
For the compound `CC1(C)COC(=O)/C1=C/C#N`, the growth inhibition in experiment [1] is 5.1%; in experiment [2] it was 2.6%; in experiment [3], -1.5%; in experiment [4], -38.5%; in experiment [5] it was -12.4%; in experiment [6], 12.3%.
Turning to `CC1C2CC(CC2O)C1(C)C` (stereo unspecified), the growth inhibition in experiment [1] was 11.3%; in experiment [2], 16.6%; in experiment [3] it was 18.1%; in experiment [4], 24.4%; in experiment [5] it was 6.3%; in experiment [6], 15.9%.
In the case of `O=C(NNC(=O)Nc1ccccc1)Nc1ccccc1`, the growth inhibition in experiment [1] is -0.8%; in experiment [2], -16.7%; in experiment [3], -0.95%; in experiment [4], -12.9%; in experiment [5], -3.2%; in experiment [6], -7%.
`CC(=O)OC(C)C(=O)OCCOc1ccccc1` (stereo unspecified): the growth inhibition in experiment [1] is 8.7%; in experiment [2], -12%; in experiment [3], 14.3%; in experiment [4], -36.6%; in experiment [5], -7.3%; in experiment [6], -4%.
In the case of `Cc1cc(=O)c2c(ccc3c(=O)cc(C)[nH]c32)[nH]1`, the growth inhibition in experiment [1] was -56.8%; in experiment [2], -21.2%; in experiment [3] it was -14.3%; in experiment [4], -52.2%; in experiment [5], -3.1%; in experiment [6] it was 3.25%.
On to `COCC(O)CC#N` (stereo unspecified), for which the growth inhibition in experiment [1] is 14.1%; in experiment [2] it was 4%; in experiment [3], -3.65%; in experiment [4], 7.65%; in experiment [5] it was 9.65%; in experiment [6], 3.9%.
As to `C(=C\C(SCc1ccccc1)SCc1ccccc1)/c1ccccc1`, the growth inhibition in experiment [1] was -43%; in experiment [2], -60%; in experiment [3], -27.8%; in experiment [4], 3.55%; in experiment [5], -7.2%; in experiment [6], -35.6%.
Turning to `O=S(=O)(O)c1cccc2cccc(Nc3ccccc3)c12`, the growth inhibition in experiment [1] was -0.5%; in experiment [2], 0.35%; in experiment [3], 8.85%; in experiment [4], -33.1%; in experiment [5], -14.8%; in experiment [6], 25.4%.
Turning to `CO/N=C1/c2sccc2[C@H](NC(=O)C(Cc2ccccc2)NC(=O)OC(C)(C)C)[C@@H]1O` (stereo partly specified), the growth inhibition is -18.2% in experiment [1]; -13.1% in experiment [2]; -14% in experiment [3]; -11.9% in experiment [4]; -2.35% in experiment [5]; 13.7% in experiment [6].
With `Cn1c(=O)n(CCn2c(=O)n(C)c3ccccc32)c2ccccc21`, the growth inhibition was -1.6% in experiment [1]; 14% in experiment [2]; -3.15% in experiment [3]; 3.55% in experiment [4]; 4.5% in experiment [5]; -3.8% in experiment [6].
Regarding `C[N+]([O-])(CCO)Cc1ccccc1` (stereo unspecified), the growth inhibition was -1.45% in experiment [1]; -17.8% in experiment [2]; -6.1% in experiment [3]; 0.95% in experiment [4]; 4.75% in experiment [5]; -14.3% in experiment [6].
With `COc1ccc2c(c1)-c1c3c(cc4ccnc(c14)C2=O)OCO3`, the growth inhibition in experiment [1] was 91.7% (active); in experiment [2] it was 93% (active); in experiment [3], 93.4% (active); in experiment [4], 91.5% (active); in experiment [5], 92% (active); in experiment [6], 91.8% (active).
Consider `CCOC1OC(C2COC(=O)O2)C(O)C1O` (stereo unspecified), for which the growth inhibition in experiment [1] is 15.8%; in experiment [2], 10.6%; in experiment [3] it was -3.85%; in experiment [4] it was -71.2%; in experiment [5] it was 7.4%; in experiment [6], -3%.
With `CCc1nc2ccccc2cc1C`, the growth inhibition in experiment [1] is 5.5%; in experiment [2], -4.55%; in experiment [3] it was 3.5%; in experiment [4], -19.6%; in experiment [5] it was 1.1%; in experiment [6], 2.6%.
On to `N#Cc1nc(CC(=O)/C=C/c2ccccc2)c(CC(=O)/C=C/c2ccccc2)nc1C#N`, for which the growth inhibition in experiment [1] was 3.7%; in experiment [2] it was 13.7%; in experiment [3], 8.05%; in experiment [4], 16.3%; in experiment [5] it was 1.3%; in experiment [6] it was 21.3%.
Regarding `O=c1nc2c(c(-c3ccc(Br)cc3)[nH]1)COC/C2=C\c1ccc(Br)cc1`, the growth inhibition in experiment [1] was 31.1%; in experiment [2] it was 17.2%; in experiment [3], 35.8%; in experiment [4], 8%; in experiment [5] it was 18.1%; in experiment [6], 31.3%.
For the compound `C=C1C(=O)SC(=NCc2ccccc2)N1C`, the growth inhibition in experiment [1] was 24.4%; in experiment [2], 16.4%; in experiment [3], 19.9%; in experiment [4] it was 19.9%; in experiment [5], 0%; in experiment [6], 25.8%.

These data come from PubChem BioAssay (NCI).
